In PubChem BioAssay AID1159580 (chemical genetic matrix, 2015):
The whole screen tested about 5,500 compounds, of which about 2,000 (36%) were called active. Inconclusive results (about 18%) are left out. Cut-off read from the data, not from the text of the source: active = normalized growth mostly below about 0.91 (no sharp cut-off); inconclusive = no clear call, values can overlap the other calls; inactive = mostly above about 0.92. This is one part of the list.

Experiment: chemical genetic growth profiling, strain panel (AID 1159580);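 note: tested at 20 µM; growth read once vehicle control cultures reached saturation at 30 °C; 1 = growth at the plate median or of vehicle wells; lower values mean less growth of the strain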
Conditions: growth OD

Measured: normalized growth

OCc1ccccc1O
inactive: S. cerevisiae deletion strains, locus YKL068W, active compounds read low 0.994 | S. cerevisiae deletion strains, locus YKL085W, strain MDH1 (second series), active compounds read low 0.992 | S. cerevisiae deletion strains, locus YKL085W, strain MDH1, active compounds read low 0.992 | S. cerevisiae deletion strains, locus YKL160W, strain elf1, active compounds read low 1.04 | S. cerevisiae deletion strains, locus YKL190W, strain CNB1, active compounds read low 1.01 | S. cerevisiae deletion strains, locus YKR001C, strain vps1, active compounds read low 0.989 | S. cerevisiae deletion strains, locus YKR026C, strain gcn3, active compounds read low 1.02 | S. cerevisiae deletion strains, locus YKR091W, strain srl3, active compounds read low 1.01 | S. cerevisiae deletion strains, locus YLL001W, strain dnm1, active compounds read low 1.01 | S. cerevisiae deletion strains, locus YLL026W, active compounds read low 1 | S. cerevisiae deletion strains, locus YLL041C, strain sdh2, active compounds read low 1.01 | S. cerevisiae deletion strains, locus YLR027C, strain aat2, active compounds read low 1.02 | S. cerevisiae deletion strains, locus YLR039C, strain RIC1, active compounds read low 0.988 | S. cerevisiae deletion strains, locus YLR058C, strain SHM2, active compounds read low 1.02 | S. cerevisiae deletion strains, locus YLR102C, strain apc9, active compounds read low 0.981 | S. cerevisiae deletion strains, locus YLR113W, strain HOG1, active compounds read low 1.03 | S. cerevisiae deletion strains, locus YLR221C, strain rsa3, active compounds read low 1.02 | S. cerevisiae deletion strains, locus YLR258W, strain gsy2, active compounds read low 1.02 | S. cerevisiae deletion strains, locus YLR262C, strain YPT6 (second series), active compounds read low 1.06 | S. cerevisiae deletion strains, locus YLR262C, strain YPT6, active compounds read low 1.04 | S. cerevisiae deletion strains, locus YLR268W, strain sec22, active compounds read low 0.969 | S. cerevisiae deletion strains, locus YLR320W, strain mms22, active compounds read low 1.02 | S. cerevisiae deletion strains, locus YLR330W, strain CHS5, active compounds read low 1.01 | S. cerevisiae deletion strains, locus YLR342W, strain FKS1 (second series), active compounds read low 1.01 | S. cerevisiae deletion strains, locus YLR342W, strain FKS1, active compounds read low 1.03 | S. cerevisiae deletion strains, locus YLR357W, strain rsc2, active compounds read low 1.08 | S. cerevisiae deletion strains, locus YLR370C, strain arc18, active compounds read low 1.01 | S. cerevisiae deletion strains, locus YLR371W, strain rom2, active compounds read low 0.989 | S. cerevisiae deletion strains, locus YLR384C, strain iki3, active compounds read low 1.01 | S. cerevisiae deletion strains, locus YLR418C, strain cdc73, active compounds read low 0.962 | S. cerevisiae deletion strains, locus YML016C, strain PPZ1, active compounds read low 1.02 | S. cerevisiae deletion strains, locus YML032C, strain rad52, active compounds read low 0.979 | S. cerevisiae deletion strains, locus YML120C, strain ndi1, active compounds read low 1.01 | S. cerevisiae deletion strains, locus YML124C, strain tub3, active compounds read low 0.997 | S. cerevisiae deletion strains, locus YMR058W, strain fet3, active compounds read low 1.02 | S. cerevisiae deletion strains, locus YMR078C, strain ctf18, active compounds read low 0.993 | S. cerevisiae deletion strains, locus YMR125W, strain sto1, active compounds read low 1.01 | S. cerevisiae deletion strains, locus YMR129W, active compounds read low 1.03 | S. cerevisiae deletion strains, locus YMR205C, strain PFK2, active compounds read low 1.03 | S. cerevisiae deletion strains, locus YMR223W, strain ubp8, active compounds read low 0.994 | S. cerevisiae deletion strains, locus YMR231W, strain pep5, active compounds read low 1.01 | S. cerevisiae deletion strains, locus YMR263W, strain SAP30, active compounds read low 1.02 | S. cerevisiae deletion strains, locus YMR307W, strain GAS1, active compounds read low 1.01 | S. cerevisiae deletion strains, locus YNL067W, strain RPL9B, active compounds read low 1.01 | S. cerevisiae deletion strains, locus YNL071W, strain lat1, active compounds read low 1.04 | S. cerevisiae deletion strains, locus YNL128W, strain TEP1, active compounds read low 1.02 | S. cerevisiae deletion strains, locus YNL153C, strain GIM3, active compounds read low 1.01 | S. cerevisiae deletion strains, locus YNL183C, strain NPR1, active compounds read low 1 | S. cerevisiae deletion strains, locus YNL209W, strain ssb2, active compounds read low 1.02 | S. cerevisiae deletion strains, locus YNL233W, strain BNI4, active compounds read low 1.01 | S. cerevisiae deletion strains, locus YNL248C, strain rpa49, active compounds read low 1.04 | S. cerevisiae deletion strains, locus YNL250W, strain rad50, active compounds read low 0.986 | S. cerevisiae deletion strains, locus YNL271C, strain bni1, active compounds read low 0.98 | S. cerevisiae deletion strains, locus YNL298W, strain CLA4, active compounds read low 0.981 | S. cerevisiae deletion strains, locus YNL307C, strain MCK1, active compounds read low 0.989 | S. cerevisiae deletion strains, locus YNL322C, strain KRE1 (second series), active compounds read low 1.03 | S. cerevisiae deletion strains, locus YNL322C, strain KRE1, active compounds read low 1.01 | S. cerevisiae deletion strains, locus YNR049C, strain mso1, active compounds read low 1.02 | S. cerevisiae deletion strains, locus YNR052C, strain pop2, active compounds read low 0.989 | S. cerevisiae deletion strains, locus YOL006C, strain TOP1, active compounds read low 1.06 | S. cerevisiae deletion strains, locus YOL012C, strain htz1 0.829 | S. cerevisiae deletion strains, locus YOL147C, strain pex11, active compounds read low 0.985 | S. cerevisiae deletion strains, locus YOR001W, strain rrp6, active compounds read low 1.03 | S. cerevisiae deletion strains, locus YOR061W, strain CKA2, active compounds read low 1.02 | S. cerevisiae deletion strains, locus YOR069W, strain VPS5, active compounds read low 1.01 | S. cerevisiae deletion strains, locus YOR070C, strain gyp1, active compounds read low 1.03 | S. cerevisiae deletion strains, locus YOR080W, strain dia2, active compounds read low 1.02 | S. cerevisiae deletion strains, locus YOR083W, strain WHI5, active compounds read low 1.02 | S. cerevisiae deletion strains, locus YOR106W, strain vam3, active compounds read low 1.01 | S. cerevisiae deletion strains, locus YOR136W, strain idh2, active compounds read low 0.992 | S. cerevisiae deletion strains, locus YOR144C, strain elg1, active compounds read low 0.991 | S. cerevisiae deletion strains, locus YOR184W, strain ser1, active compounds read low 0.984 | S. cerevisiae deletion strains, locus YOR231W, strain MKK1, active compounds read low 1.03 | S. cerevisiae deletion strains, locus YOR265W, strain rbl2, active compounds read low 1 | S. cerevisiae deletion strains, locus YOR270C, strain vph1, active compounds read low 1.03 | S. cerevisiae deletion strains, locus YOR290C, strain snf2, active compounds read low 1.01 | S. cerevisiae deletion strains, locus YOR316C, strain cot1, active compounds read low 0.996 | S. cerevisiae deletion strains, locus YPL051W, strain arl3, active compounds read low 1.03 | S. cerevisiae deletion strains, locus YPL078C, strain atp4, active compounds read low 1.02 | S. cerevisiae deletion strains, locus YPL106C, strain sse1, active compounds read low 1.07 | S. cerevisiae deletion strains, locus YPL240C, strain hsp82, active compounds read low 1.01 | S. cerevisiae deletion strains, locus YPL241C, strain CIN2, active compounds read low 1.01 | S. cerevisiae deletion strains, locus YPL256C, strain CLN2, active compounds read low 1.07 | S. cerevisiae deletion strains, locus YPR119W, strain clb2, active compounds read low 0.986 | S. cerevisiae deletion strains, locus YPR141C, strain kar3, active compounds read low 0.992 | S. cerevisiae deletion strains, locus YPR163C, strain tif3, active compounds read low 0.994 | S. cerevisiae deletion strains, locus YPR167C, strain met16, active compounds read low 0.989 | S. cerevisiae deletion strains, strain wtn01, active compounds read low 0.973 | S. cerevisiae strains, strain wild type, active compounds read low 1.01
